Source: PubChem BioAssay (NCATS)
Inconclusive results are not listed. Activity calls are given as the source filed them. Calls follow the shape of the dose curve; as a rule, active = well fitted inhibition curve with a large enough effect; inconclusive = small, poorly fitted or top-dose-only effect; inactive = flat fitted curve, though single readings scatter.

Biological target: Dual specificity protein kinase CLK4 (Homo sapiens) (UniProt Q9HAZ1)
Assay: qHTS Assay for Inhibitors of CDC-like Kinase 4 (ADP-Glo Assay) (AID 1771); also: nearly all actives have a fitted effect of over 70% in size
Details: recombinant CLK4, ADP-Glo luminescence; series mostly up to 80 µM; activity change, negative = inhibition: at the top concentration
Description: NIH Molecular Libraries Probe Production Centers Network [MLPCN] NIH Chemical Genomics Center [NCGC] MLPCN Grant: 1R03MH084827-01 Assay Submitter (PI): Tom Misteli NCGC Assay Overview: Clk4 (Invitrogen, cat# PV3839) was assayed using ATP and the RS repeat peptide (AnaSpec cat # 61722) as substrates. In the assay, the ADP levels were detected using Promega ADP-Glo technology wherein the remaining ATP from the kinase reaction is first depleted with an ATPase reagent followed by a reagent that contains and enzyme which converts the ADP produced to ATP as well as Ultra-Glo luciferase and D-luciferin which generates a bioluminescence signal from the ATP. The positive control for the assay was TG003 (Sigma-Aldrich, cat# 300801-52-9) which has been described as an inhibitor of Clk 4[1].
NCGC Assay Protocol Summary: Two uL/well of substrate-buffer solution (100 uM RS peptide, 1 uM ATP, 1x ADP-Glo Buffer A, 2 mM MgCl2, 0.5 mM EGTA, 2.5 mM DTT, 0.01% Triton X-100, final concentrations) was dispensed into 1536-well plates (Greiner, solid white, medium binding assay plates) with the Aurora Discovery BioRAPTR Flying Reagent Dispenser (FRD; Beckton-Dickenson). Twenty-three nanoliter of compound and control solutions were transferred to the assay plate using a Kalypsys pin-tool followed by 0.5 uL/well Clk4-buffer solution (25 nM Clk4, 1x ADP-Glo Buffer A, 2 mM MgCl2, 0.5 mM EGTA, 2.5 mM DTT, 0.01% Triton X-100 final concentration) dispensing for a total kinase reaction volume of 2.5 uL/ well. After 1 hr of room-temperature incubation, 2.5 uL ADP-Glo reagent was added and incubated at room temperature for 45 min to stop the kinetic reaction and degrade residual ATP. The ADP product was then converted to ATP by adding 5 uL per well of ADP-Glo Reagent II to yield a total assay volume of 10 uL/ well. Luminescence was detected after 30 min room temperature incubation with the Perkin Elmer Viewlux.
% is scaled to controls: 0 for no effect and ±100 for the full control effect; potency is read from the fitted curve at half-maximal effect.

Dual specificity protein kinase CLK4 (Homo sapiens), sequence (Q9HAZ1 whole entry, looked up): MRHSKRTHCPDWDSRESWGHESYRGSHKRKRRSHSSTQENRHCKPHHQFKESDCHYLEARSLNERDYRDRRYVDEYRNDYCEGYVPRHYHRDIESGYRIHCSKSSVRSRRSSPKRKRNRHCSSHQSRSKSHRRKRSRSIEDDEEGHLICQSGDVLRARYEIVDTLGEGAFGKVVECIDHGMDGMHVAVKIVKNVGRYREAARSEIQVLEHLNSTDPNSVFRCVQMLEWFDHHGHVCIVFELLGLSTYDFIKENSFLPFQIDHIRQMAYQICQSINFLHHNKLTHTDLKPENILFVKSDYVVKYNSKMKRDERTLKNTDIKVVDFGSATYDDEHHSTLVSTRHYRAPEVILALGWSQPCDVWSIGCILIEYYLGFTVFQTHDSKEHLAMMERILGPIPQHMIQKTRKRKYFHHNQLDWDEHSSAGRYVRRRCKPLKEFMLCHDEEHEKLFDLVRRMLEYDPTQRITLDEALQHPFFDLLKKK

Compound | activity change, negative = inhibition | Potency
c1ccc2c(NC3CCNCC3)nc(-c3ccoc3)nc2c1 | -27.6% (inactive) | 
Cc1nc2cnc(N3CCOCC3)nc2n(C)c1=O | -11.8% (inactive) | 
CN(C)c1ncc2nc(-c3ccc(F)cc3)c(=O)n(C)c2n1 | -18.4% (inactive) | 
CS(=O)(=O)Nc1cccc(-c2ccc3ncnc(NC4CCNCC4)c3c2)c1 |  | 7.08 µM (active)
CNc1nc(-c2ccccc2CN(C)C)nc2ccccc12 | -15.5% (inactive) | 
Cc1nc2cnc(Nc3ccccc3)nc2n(CCC#N)c1=O | -17.1% (inactive) | 
CC(=O)NCCNc1ncncc1-c1ccc(N(C)C)cc1 | -5.24% (inactive) | 
CN(C)c1ncc2nc(-c3cn(C)c4ccccc34)c(=O)n(C[C@H]3CCCO3)c2n1 | -3.2% (inactive) | 
COc1ccc(-n2c(=O)cnc3cnc(OC)nc32)cc1 |  | 14.1 µM (active)
CN1CCN(c2ncc3nc(-c4ccc(Cl)cc4)c(=O)n(Cc4cccs4)c3n2)CC1 | 2.44% (inactive) | 
COCCn1c(=O)c(-c2ccccc2)nc2cnc(OC)nc21 | -1.6% (inactive) | 
COc1ncc2nc(-c3cc(F)cc(F)c3)c(=O)n(C)c2n1 | 0.75% (inactive) | 
O=c1c(-c2cccs2)nc2cnc(N3CCOCC3)nc2n1Cc1cccs1 | 2.25% (inactive) | 
COCCNc1nc(-c2ccccc2OC)nc2ccccc12 | -24% (inactive) | 
COc1cccc(-c2ccc3ncnc(N(C)Cc4ccco4)c3c2)c1 |  | 1.78 µM (active)
Cn1c(=O)c(CCc2ccccc2)nc2cnc(OCc3ccccc3)nc21 | 2.5% (inactive) | 
O=c1c(-c2cc(F)cc(F)c2)nc2cnc(N3CCNCC3)nc2n1-c1ccccc1 |  | 22.4 µM (active)
CN(C)Cc1ccccc1-c1nc(N(C)C)c2ccccc2n1 | -9.45% (inactive) | 
Cc1noc(C)c1-c1cc(NCc2cccs2)ncn1 |  | 10 µM (active)
Cc1ccccc1-c1cc(NCCN2CCOCC2)ncn1 | -8.29% (inactive) | 

Compound | activity change, negative = inhibition | Potency
CN1CCN(c2ncncc2-c2ccccc2C(F)(F)F)CC1 | 4.85% (inactive) | 
CC(=O)NCCNc1ncncc1-c1ccccc1C | 8.65% (inactive) | 
Fc1ccc(Nc2ncncc2-c2ccoc2)cc1 |  | 10 µM (active)
CCNc1ncc2nc(-c3ccccc3)c(=O)n(C[C@H]3CCCO3)c2n1 | -9.99% (inactive) | 
CN1CCN(c2ncnc3ccc(-c4ccc5c(c4)OCO5)cc23)CC1 |  | 0.562 µM (active)
CCNc1ncc2nc(-c3ccccc3)c(=O)n(Cc3cccs3)c2n1 | 2.34% (inactive) | 
COc1ncc2nc(-c3ccccc3)c(=O)n(-c3ccccc3)c2n1 | -10.7% (inactive) | 
CC(=O)NCCNc1ncnc2ccc(-c3c(C)noc3C)cc12 |  | 6.31 µM (active)
CN1CCN(c2ncc3ncc(=O)n(CCC#N)c3n2)CC1 | -13% (inactive) | 
COc1cccc(Cn2c(=O)c(-c3cccc(C#N)c3)nc3cnc(N4CCN(C)CC4)nc32)c1 | -3.23% (inactive) | 
CN(C)c1ccc(-c2ccc3ncnc(N(C)C)c3c2)cc1 |  | 8.91 µM (active)
COc1ccc(CNc2ncnc3ccc(-c4cccnc4)cc23)c(OC)c1 |  | 14.1 µM (active)
O=c1c(-c2ccc(Cl)cc2)nc2cnc(N3CCOCC3)nc2n1C[C@H]1CCCO1 | 10.4% (inactive) | 
Cc1ccccc1-c1cncnc1NCc1cccs1 | -13.9% (inactive) | 
c1cncc(-c2cncnc2NC2CCNCC2)c1 | -1.72% (inactive) | 
CCNc1ncc2ncc(=O)n(Cc3cccs3)c2n1 |  | 5.62 µM (active)
Cc1nc2cnc(N3CCN(C)CC3)nc2n(CCC#N)c1=O | -3.35% (inactive) | 
COCCn1c(=O)c(-c2cccc(C#N)c2)nc2cnc(Oc3ccccc3)nc21 | -2.15% (inactive) | 
O=c1cnc2cnc(N3CCOCC3)nc2n1CCc1ccccc1 |  | 7.94 µM (active)
Cc1ccccc1-c1nccc(Nc2ccc(F)cc2)n1 | -12.8% (inactive) | 
